Data as given in PubChem BioAssay (Tox21).
Inconclusive results are not listed. Where a call stands in place of a potency, no number is given. Values without a mark were called inactive. The source made the active and inactive calls. Calls follow the shape of the full dose curve.

assay: cAMP Responsive Elements (CRE) small molecule agonists, cell-based qHTS assay (AID 1963590); conditions: CRE-bla HEK293T, beta-lactamase FRET ratio, 3 h; series mostly up to 92.4 µM
Source text: U.S. Tox21 Program National Center for Advancing Translational Sciences [NCATS] Division of Preclinical Innovation [DPI] U.S. Environmental Protection Agency [EPA] National Institutes of Environmental Health Sciences [NIEHS] National Toxicology Program [NTP] U.S. Food and Drug Administration [FDA] Tox21 Assay Overview: CREB (cyclic-AMP Responsive Element Binding Protein) is a cellular transcription factor. It binds to certain DNA sequences called cAMP Responsive Elements (CRE) and regulates the transcription of the genes. […] This cell line can be used to find agonists/antagonists of the cyclic AMP signaling pathway. The activation of the report gene under culture conditions can be detected by fluorescence intensity. This cell line has been used to screen the Tox21 10K compound library to identify agonists that induce oxidative stress.
Tox21 Assay Protocol Summary: CRE-bla Hek 293T cells were suspended in assay medium (DMEM containing 10% dialyzed FBS, 0.1 mM NEAA, 1 mM sodium pyruvate and 25 mM HEPES) and dispensed at 2,000 cells/5 uL /well into 1536-well black wall/clear bottom plates using a Multidrop Combi (ThermoFisher Scientific, Waltham, MA) dispenser. After the assay plates were incubated at 37 C/5% CO2 for 18 hrs, 23 nL of compounds dissolved in DMSO, positive controls or DMSO only was transferred to the assay plate by a pintool workstation (Kalypsys, San Diego, CA). After the plates were incubated at 37 C/5% CO2 for 3 hrs, 1 uL of LiveBLAzer B/G FRET substrate (Invitrogen, Carlsbad, CA) was added to each well using Bioraptr Flying Reagent Dispenser (FRD, Aurora Discovery, San Diego, CA). The plates were incubated at room temperature for 2 h.

Compound	Potency	activation
O=C(O)C(O)C(O)C(=O)O (stereo not given)	inactive	
C[N+](C)=CCl	inactive	
CNC(=O)Oc1cc(C)c(N(C)C)c(C)c1	inactive	
NC(=S)C(N)=S	inactive	
CC[N+]1(CCOC(=O)C(O)(c2ccccc2)c2ccccc2)CCCCC1	inactive	
Cc1cc(C)nc(Nc2ccccc2)n1	inactive	
CN[C@@H](C)[C@H](O)c1ccccc1	inactive	
CCC1CCC(=O)O1 (stereo not given)	inactive	
c1ccc2nc(N3CCNCC3)ccc2c1	inactive	
CCSC(=O)N(CC)C1CCCCC1	inactive	
CCCC[N+](=O)[O-]	inactive	
NCCc1cc(O)c(O)cc1O	inactive	
O=C(O)c1ccccc1C(=O)Nc1cccc2ccccc12	inactive	
Clc1ccc(CSC(Cn2ccnc2)c2ccc(Cl)cc2Cl)cc1 (stereo not given)	inactive	
Nc1ccccc1-c1ccccc1	inactive	
CCCCCCCCCCCCN=C(N)N		-0.694% [at 3.27 µM]
O=C(Cl)c1ccccc1F	inactive	
CCCN1CCC[C@@H]2Cc3nc(N)ncc3C[C@H]21	inactive	
CCOP(=S)(OCC)SCCS(=O)(=O)CC	inactive	
NC(=O)c1ccc(N)nc1	inactive	

Compound	Potency	activation
O=C(O)C(Br)CBr (stereo not given)	inactive	
ClC=C(Cl)Cl	inactive	
COC(=O)C(C)Oc1ccc(Oc2ccc(Cl)cc2Cl)cc1 (stereo not given)	inactive	
[Cl-].[Cl-].[Cl-].[Yb+3]	inactive	
BrCC(Br)C1CCC(Br)C(Br)C1 (stereo not given)	inactive	
O=CC=O	inactive	
Cc1nnc(-c2ccccc2)c(=O)n1N	inactive	
CCCC[N+]1(C)[C@@H]2CC(OC(=O)[C@H](CO)c3ccccc3)C[C@H]1[C@@H]1O[C@@H]12 (stereo not given in full)	inactive	
Cc1cccc(OP(=O)(Oc2cccc(C)c2)Oc2cccc(C)c2)c1	inactive	
ClSC(Cl)(Cl)Cl	inactive	
CCC#N	inactive	
COP(N)(=S)Oc1ccccc1C(=O)OC(C)C (stereo not given)	inactive	
Nc1cc(Cl)ccc1O	inactive	
CC1(C)COP(Oc2ccccc2)OC1	inactive	
CCC1(C2=NCCN2)Cc2ccccc2O1 (stereo not given)	inactive	
CCOc1ccc(C(C)(C)COCc2cccc(Oc3ccccc3)c2)cc1	inactive	
N#C/C=C/c1ccccc1	inactive	
CC(C)[C@]12CC(=O)[C@H](C)[C@H]1C2	inactive	
CN(C)C(=O)Nc1cccc(OC(=O)NC(C)(C)C)c1	inactive	
C=C(C)C(=O)OCCCCOC(=O)C(=C)C	inactive	
